In PubChem BioAssay (NCI):
The panel holds about 83,000 compounds, 20% with a hit somewhere; the sample as a whole holds those more often.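 A percent growth of 40 corresponds to 60% growth inhibition; 0 means no net growth; -100 means all cells died. Active threshold: below 10.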 Calls of active or inactive are those of the source.

Columns and labels:
Assay in all cases: NCI-60 one-dose screen, 48 h (100 = growth as untreated, 0 = no growth, -100 = all killed)
Conditions in all cases: 10 µM unless noted
[1] = test system: NCI-H23 lung
[2] = test system: NCI-H226 lung
[3] = test system: NCI-H322M lung
[4] = test system: HOP-62 NSCLC
[5] = test system: NCI-H460 lung
[6] = test system: HOP-92 NSCLC
[7] = test system: NCI-H522 lung
[8] = test system: A549/ATCC NSCLC
[9] = test system: 786-0 renal
[10] = test system: COLO 205 colon

Measured: growth

CCSc1oc(C)nc1[P+](c1ccccc1)(c1ccccc1)c1ccccc1
active: [10] -7.48%
inactive: [1] 20.6% | [2] 57.9% | [3] 77% | [4] 21.3% | [5] 16.8% | [6] 25.3% | [7] 24.8% | [8] 23.2% | [9] 56.6%

Cc1nc2sc(C(=O)Nc3cccc(Br)c3C)c(N)c2cc1C(O)c1ccccc1 (stereo not drawn)
active: [5] -0.559% | [7] 2.97% | [8] 9.65% | [10] -51.6%
inactive: [1] 18.5% | [2] 38.3% | [3] 42.2% | [4] 21.2% | [6] 24% | [9] 15.5%

CN1CCN(c2ccc(NC(=O)c3cncnc3Nc3ccc(OCc4cccc(F)c4)c(Cl)c3)cc2)CC1
inactive: [1] 78% | [2] 94.9% | [3] 81.1% | [4] 33.1% | [6] 57.1% | [7] 103% | [8] 57% | [9] 56%
active: [5] 5.33% | [10] 6.12%

O=C1c2ccccc2C(=O)C1c1ccc(Br)cc1
inactive: [1] 81.6% | [2] 103% | [3] 122% | [4] 115% | [5] 102% | [6] 75.1% | [7] 96.9% | [8] 108% | [9] 93.9% | [10] 113%

CCOc1ccc(-n2nc(C(=O)NCc3ccccc3OC)nc2-c2cc(OC)c(OC)c(OC)c2)cc1
inactive: [1] 60.7% | [2] 62.5% | [3] 52.4% | [4] 62.2% | [5] 30.5% | [6] 29% | [7] 35.7% | [8] 34.5% | [9] 41.5% | [10] 30.3%

CCOC(=O)c1c(C)nc2c(c1N)/C(=C/c1ccc(OC)cc1)C(=O)N2Cc1ccccc1
inactive: [1] 59.2% | [2] 86.1% | [3] 74.9% | [4] 58.1% | [5] 41.1% | [6] 45% | [7] 66.3% | [8] 63.4% | [9] 64.4% | [10] 73.7%

C[n+]1ccc(CCc2c[nH]c3ccccc23)cc1
inactive: [1] 102% | [2] 109% | [3] 93.4% | [4] 69.3% | [5] 107% | [6] 93.9% | [7] 81.4% | [8] 66.2% | [9] 100% | [10] 96.8%

CCCCNC(=O)c1cc([N+](=O)[O-])cc(C2CCCCC2)c1O
inactive: [2] 29.5% | [3] 55.3% | [4] 57.7% | [5] 30% | [7] 25.4% | [8] 32% | [9] 40.7% | [10] 56.4%
active: [1] 8.28% | [6] -13.6%

CN1C(=O)/C(=C2\SC(=Nc3ccccc3)N(Nc3ccccc3)C2=O)c2ccccc21
inactive: [1] 94.1% | [2] 93.8% | [3] 95.4% | [4] 88.1% | [5] 101% | [6] 100% | [7] 94.5% | [8] 98.6% | [9] 107% | [10] 112%

CN1CCN(CCOc2ccc(-c3cnc4c(-c5cccc(F)c5F)cnn4c3)cc2)CC1
inactive: [1] 35.9% | [2] 97.9% | [3] 96% | [4] 106% | [6] 100% | [7] 88.6% | [10] 87.6%
active: [5] -55.9% | [8] -7.4% | [9] -61.4%

O=C(CCCCCCN1CC(=O)N2[C@H](c3ccc(Br)cc3)c3[nH]c4ccccc4c3C[C@@H]2C1=O)NO
inactive: [1] 53% | [2] 80.2% | [3] 50.3% | [4] 52.2% | [5] 44.7% | [6] 31.3% | [7] 26.9% | [8] 80% | [9] 89.1% | [10] 38.7%

CCCn1nc(C(=O)N(C)Cc2ccccc2)c2c1CCC(N1CCc3ccccc31)C2 (stereo not drawn)
inactive: [1] 97.9% | [2] 97.9% | [3] 101% | [4] 103% | [5] 112% | [6] 90.7% | [7] 86.5% | [8] 93% | [9] 95.2% | [10] 117%

COC1=C(C)C(=O)N2[C@@H]1[C@H](c1ccccc1)OC21C=CC(=O)C=C1
inactive: [3] 81.8% | [4] 28.7% | [5] 89.4% | [8] 82.3%
active: [1] 3.23% | [2] -25.9% | [6] -11.7% | [7] -69.3% | [9] -48.9% | [10] -34.6%

COc1ccc2c(c1)/C(=N/c1n[nH]c(=S)s1)C(=O)N2
inactive: [1] 93% | [2] 96.8% | [3] 91.8% | [4] 99.9% | [5] 92.9% | [6] 92.8% | [7] 76.3% | [8] 83.7% | [9] 105% | [10] 118%

COc1ccc(C(=O)c2cc3c(N)c(C(=O)Nc4ccccc4)sc3nc2C)cc1
active: [5] 6.22% | [7] 9.62% | [10] 7.64%
inactive: [1] 36.1% | [2] 65.3% | [3] 63% | [4] 44.8% | [6] 82.2% | [8] 31.1% | [9] 46.4%

Nn1c(=O)c(=O)[nH]c2c(cnn2-c2ccccc2)c1=O
inactive: [1] 108% | [2] 94.2% | [3] 108% | [4] 86.2% | [5] 117% | [6] 106% | [7] 96.2% | [8] 101% | [9] 103% | [10] 121%

N#Cc1cccc(C2C3=C(COC3=O)N(CCO)c3cc4c(cc32)CCC4)c1 (stereo not drawn)
active: [5] 3.78% | [7] -3.91% | [10] -26.1%
inactive: [1] 23.3% | [2] 28.4% | [3] 34.2% | [4] 26.3% | [6] 43% | [8] 12.3% | [9] 24%

COC(=O)CCC/C=C\C[C@H]1C=CC(=O)/C1=C/C[C@@H](O)C/C=C\CC(F)(F)F
inactive: [3] 46.9%
active: [1] -15.2% | [2] -48% | [4] -12.4% | [5] -47.2% | [6] -18.8% | [7] -56.6% | [8] -3.51% | [9] -39.5% | [10] -36.2%

CSc1nn2c(-c3ccc4ccccc4c3)ccnc2c1C#N
active: [5] -29.6% | [7] -23.4% | [8] 5.43%
inactive: [1] 33.1% | [2] 24.9% | [3] 56.2% | [4] 18.6% | [6] 33.8% | [9] 22.2% | [10] 17%

N=C(N)c1ccc(-c2ccc(-c3cc(Cl)cc(Cl)c3)s2)nc1
inactive: [1] 75.5% | [2] 93.7% | [3] 52.8% | [4] 86.5% | [6] 87.8% | [7] 34.1% | [9] 79.6%
active: [5] -60.3% | [8] 0.133% | [10] -38.4%

COC(=O)c1c2c(c(C)[n+]([O-])c1C)C(=O)C(NCc1ccc(OC)cc1)=CC2=O
inactive: [1] 27.5% | [2] 81.7% | [4] 47.7% | [5] 10.2% | [6] 36.9% | [9] 54.2%
active: [3] 6.55% | [8] 4.4% | [10] -45.2%

CCc1ccc(CCC(=O)Nc2ncc(Cc3ccccc3)s2)o1
active: [5] 7.58%
inactive: [1] 37.6% | [2] 64.3% | [3] 54.7% | [4] 23% | [6] 87.8% | [8] 32% | [9] 41.6% | [10] 12.3%
